Measured values taken from ChEMBL document CHEMBL1961873, “Compounds: GSK PKIS; Assays: Nanosyn kinase panel” (2012).
“And” between values parts separate entries of the source, which are not always exact repeats. Identical values can stand only once.

Legend:
[1] = target: T1, Tyrosine-protein kinase receptor TYRO3 (Homo sapiens) (UniProt Q06418); conditions: at 1 µM
T1 sequence (whole entry): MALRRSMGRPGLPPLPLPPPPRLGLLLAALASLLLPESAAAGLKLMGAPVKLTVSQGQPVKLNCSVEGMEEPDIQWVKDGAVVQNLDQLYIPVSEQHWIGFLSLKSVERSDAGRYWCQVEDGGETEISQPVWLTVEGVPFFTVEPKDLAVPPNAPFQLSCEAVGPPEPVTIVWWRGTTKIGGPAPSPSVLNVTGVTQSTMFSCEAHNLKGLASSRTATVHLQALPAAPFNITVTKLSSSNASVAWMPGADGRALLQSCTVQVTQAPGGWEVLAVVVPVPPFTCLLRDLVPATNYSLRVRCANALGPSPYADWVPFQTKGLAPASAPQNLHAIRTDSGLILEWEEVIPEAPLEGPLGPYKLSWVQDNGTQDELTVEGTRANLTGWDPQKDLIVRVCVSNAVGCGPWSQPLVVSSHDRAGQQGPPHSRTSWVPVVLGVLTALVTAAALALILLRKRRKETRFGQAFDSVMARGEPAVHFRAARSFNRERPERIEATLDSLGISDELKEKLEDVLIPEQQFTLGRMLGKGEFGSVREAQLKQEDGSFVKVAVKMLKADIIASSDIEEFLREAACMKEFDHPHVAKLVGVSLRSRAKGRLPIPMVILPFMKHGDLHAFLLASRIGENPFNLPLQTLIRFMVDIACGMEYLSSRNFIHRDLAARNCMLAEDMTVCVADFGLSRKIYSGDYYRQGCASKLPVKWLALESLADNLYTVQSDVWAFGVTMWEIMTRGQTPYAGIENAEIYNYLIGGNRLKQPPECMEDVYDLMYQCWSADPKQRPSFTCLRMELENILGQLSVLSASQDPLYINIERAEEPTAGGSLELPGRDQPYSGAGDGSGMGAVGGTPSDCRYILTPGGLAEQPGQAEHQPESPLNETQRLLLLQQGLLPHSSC

[2] = target: Tyrosine-protein kinase Yes (Homo sapiens) (UniProt P07947); conditions: at 0.1 µM
Chain of Tyrosine-protein kinase Yes (Homo sapiens) (P07947 2-543 limits assumed): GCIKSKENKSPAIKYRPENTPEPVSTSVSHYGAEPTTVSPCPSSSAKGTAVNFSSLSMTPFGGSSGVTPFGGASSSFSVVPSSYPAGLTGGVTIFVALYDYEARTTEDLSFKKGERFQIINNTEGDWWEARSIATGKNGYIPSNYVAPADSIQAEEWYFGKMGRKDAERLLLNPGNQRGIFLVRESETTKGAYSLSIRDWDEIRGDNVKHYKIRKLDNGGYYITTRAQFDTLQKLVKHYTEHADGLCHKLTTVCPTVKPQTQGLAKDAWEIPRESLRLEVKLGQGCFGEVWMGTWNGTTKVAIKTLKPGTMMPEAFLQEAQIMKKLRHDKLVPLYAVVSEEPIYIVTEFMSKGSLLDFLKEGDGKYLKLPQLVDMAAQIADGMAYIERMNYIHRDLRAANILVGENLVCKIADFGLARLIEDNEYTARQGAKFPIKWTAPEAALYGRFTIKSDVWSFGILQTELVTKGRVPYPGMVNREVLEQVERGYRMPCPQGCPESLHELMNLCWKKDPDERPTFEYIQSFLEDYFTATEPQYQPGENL

[3] = target: Tyrosine-protein kinase Yes (Homo sapiens) (UniProt P07947); conditions: at 1 µM
[4] = target: T2, Tyrosine-protein kinase ZAP-70 (Homo sapiens) (UniProt P43403); conditions: at 0.1 µM
T2 sequence (whole entry): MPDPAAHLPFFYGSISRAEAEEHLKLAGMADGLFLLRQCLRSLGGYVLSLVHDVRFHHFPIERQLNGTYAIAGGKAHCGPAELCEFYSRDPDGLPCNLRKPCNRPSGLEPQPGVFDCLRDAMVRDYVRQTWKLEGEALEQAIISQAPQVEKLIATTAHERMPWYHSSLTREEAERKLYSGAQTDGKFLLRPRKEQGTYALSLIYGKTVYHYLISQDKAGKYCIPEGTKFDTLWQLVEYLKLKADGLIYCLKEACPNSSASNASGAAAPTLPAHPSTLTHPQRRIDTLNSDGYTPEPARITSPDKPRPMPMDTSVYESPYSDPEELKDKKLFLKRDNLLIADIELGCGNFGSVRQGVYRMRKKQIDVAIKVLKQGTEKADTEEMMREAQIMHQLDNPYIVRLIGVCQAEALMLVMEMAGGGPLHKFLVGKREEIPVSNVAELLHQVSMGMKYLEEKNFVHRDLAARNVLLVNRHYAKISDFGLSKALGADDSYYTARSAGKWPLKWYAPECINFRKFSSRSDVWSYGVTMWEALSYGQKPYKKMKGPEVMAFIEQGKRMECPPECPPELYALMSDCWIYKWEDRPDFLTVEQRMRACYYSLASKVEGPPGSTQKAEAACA

[5] = target: T2, Tyrosine-protein kinase ZAP-70 (Homo sapiens); conditions: at 1 µM
[6] = target: Serine/threonine-protein kinase B-raf (Homo sapiens) (UniProt P15056); conditions: at 0.1 µM
Chain of Serine/threonine-protein kinase B-raf (Homo sapiens) (P15056 whole entry): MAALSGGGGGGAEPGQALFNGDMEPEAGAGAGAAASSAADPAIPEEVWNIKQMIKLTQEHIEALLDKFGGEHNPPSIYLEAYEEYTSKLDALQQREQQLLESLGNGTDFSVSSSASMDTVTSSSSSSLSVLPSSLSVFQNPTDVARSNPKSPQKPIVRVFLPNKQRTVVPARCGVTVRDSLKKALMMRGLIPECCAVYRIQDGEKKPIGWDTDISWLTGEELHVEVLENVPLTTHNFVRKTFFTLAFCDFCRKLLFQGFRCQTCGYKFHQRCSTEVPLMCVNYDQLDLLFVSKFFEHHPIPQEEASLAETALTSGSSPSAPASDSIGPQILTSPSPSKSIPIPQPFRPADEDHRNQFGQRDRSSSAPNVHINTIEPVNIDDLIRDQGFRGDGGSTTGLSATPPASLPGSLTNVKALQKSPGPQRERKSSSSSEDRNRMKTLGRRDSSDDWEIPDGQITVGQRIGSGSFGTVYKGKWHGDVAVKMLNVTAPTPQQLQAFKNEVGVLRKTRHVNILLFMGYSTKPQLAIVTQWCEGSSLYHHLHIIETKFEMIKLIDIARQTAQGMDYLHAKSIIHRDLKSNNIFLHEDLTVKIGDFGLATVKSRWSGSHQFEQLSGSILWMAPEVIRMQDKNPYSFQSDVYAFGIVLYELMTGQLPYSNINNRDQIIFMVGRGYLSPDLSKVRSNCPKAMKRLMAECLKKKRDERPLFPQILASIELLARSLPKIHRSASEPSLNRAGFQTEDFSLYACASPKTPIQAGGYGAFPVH

[7] = target: Serine/threonine-protein kinase B-raf (Homo sapiens) (UniProt P15056); conditions: at 1 µM
[8] = test system: Serine/threonine-protein kinase B-raf (Homo sapiens), P15056 [V600E]; conditions: at 0.1 µM
Chain of Serine/threonine-protein kinase B-raf (Homo sapiens), P15056 [V600E] (P15056 whole entry V600E): as the sequence (P15056 whole entry) above, with V600E counted along it

[9] = test system: Serine/threonine-protein kinase B-raf (Homo sapiens), P15056 [V600E]; conditions: at 1 µM
[10] = target: RAF proto-oncogene serine/threonine-protein kinase (Homo sapiens) (UniProt P04049); conditions: at 0.1 µM;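 also: values are mean CRAF kinase inhibition from profiling of the GSK Published Kinase Inhibitor Set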
Chain of RAF proto-oncogene serine/threonine-protein kinase (Homo sapiens) (P04049 whole entry): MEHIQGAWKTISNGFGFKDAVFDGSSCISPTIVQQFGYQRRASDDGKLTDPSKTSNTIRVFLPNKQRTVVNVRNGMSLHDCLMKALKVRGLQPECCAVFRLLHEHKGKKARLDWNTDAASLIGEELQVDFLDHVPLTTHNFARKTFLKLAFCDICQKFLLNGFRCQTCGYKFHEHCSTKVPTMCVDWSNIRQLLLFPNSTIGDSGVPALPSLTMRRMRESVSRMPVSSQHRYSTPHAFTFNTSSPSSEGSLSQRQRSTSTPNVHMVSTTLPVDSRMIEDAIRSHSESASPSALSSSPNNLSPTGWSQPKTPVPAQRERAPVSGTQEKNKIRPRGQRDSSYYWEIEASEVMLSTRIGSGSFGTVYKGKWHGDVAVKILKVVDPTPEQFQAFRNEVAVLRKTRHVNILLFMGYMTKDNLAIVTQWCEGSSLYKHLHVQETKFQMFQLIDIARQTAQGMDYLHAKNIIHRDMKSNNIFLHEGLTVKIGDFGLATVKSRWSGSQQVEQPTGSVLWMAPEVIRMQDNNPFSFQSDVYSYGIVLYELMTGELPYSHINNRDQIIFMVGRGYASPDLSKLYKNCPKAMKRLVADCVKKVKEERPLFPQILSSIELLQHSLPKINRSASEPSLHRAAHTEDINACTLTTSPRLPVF

Row | SMILES | inhibition [1] | inhibition [2] | inhibition [3] | inhibition [4] | inhibition [5] | inhibition [6] | inhibition [7] | inhibition [8] | inhibition [9] | inhibition [10]
1 | CS(=O)(=O)CCNCc1ccc(-c2ccc3ncnc(Nc4ccc(OCc5cccc(C(F)(F)F)c5)cc4)c3c2)o1 | 0.73% | 0.5% | 5.33% | 3.18% | 0.41% | 6.08% | 8.69% | 4.37% | 5.8% | 1.96%
2 | COc1cc(N2CCN(C(C)C)CC2)ccc1Nc1nc(Nc2cccc3ncccc23)c2cc[nH]c2n1 | -0.92% | -0.19% | 1.79% | -0.91% | -0.16% | -0.4% | 0.61% | 0.32% | 1.11% | 0.02%
3 | COc1cc2c(cc1Nc1nc(Nc3cccc(F)c3C(N)=O)c3cc[nH]c3n1)N(C(=O)CN1CCN(C(C)C)CC1)CC2 | 0.01% | 1.54% | 1.04% | 2.59% | 3.22% | 2.3% | 7.9% | 2.2% | 4.6% | 0.97%
4 | Nc1nonc1-c1nc2cnccc2n1C1CC1 | 4.53% and 2.7% | -0.59% and 1.1% | 1.1% and 2.73% | 0.56% and -1.17% | 3.98% and -1.48% | 5.09% and 3.82% | 9.07% and 5.15% | 4.37% and 3.69% | 8.28% and 5.87% | 6.05% and 2.66%
5 | COc1ccc(-c2nn3ncccc3c2-c2ccnc(Nc3ccc(F)c(F)c3)n2)cc1 | 6.24% | 39.5% | 85.2% | 2.54% | 1.2% | 5.72% | 5.29% | 4.54% | 3.83% | 0.22%
6 | Nc1ncnc2occ(-c3ccc(NC(=O)Nc4cc(C(F)(F)F)ccc4F)cc3)c12 | 35.9% and 19% | 6.63% and 1.99% | 32.5% and 23.6% | 1.41% and -6.7% | 3.15% and -0.06% | 2.87% and -2.08% | 7.26% and 0.64% | 2.85% and -0.81% | 11.3% and 5.32% | -9.78% and -3.09%
7 | COc1ccccc1-c1cc(/C=C2\C(=O)Nc3ncc(Br)cc32)cc(Br)c1O | 3.41% | -0.07% | 12.9% | 2.43% | 6.67% | 6.58% | 10.5% | 7.25% | 8.04% | -0.19%
8 | NS(=O)(=O)c1cccc(N/C=C2\C(=O)Nc3ccccc32)c1 | 8.3% | 4.04% | 9.49% | 1.68% | 4.58% | 6.24% | 7.76% | 6.39% | 7.82% | -0.16%
9 | COC(=O)Nc1nc2ccc(Oc3ccc(NC(=O)Nc4cc(C(F)(F)F)ccc4F)cc3)cc2s1 | 40% | 4.21% | 11.5% | 1.19% | -0.75% | 2.35% | 22.1% | 2.96% | 37.3% | 8.71%
10 | c1ccc(-c2n[nH]cc2-c2ccnc(-c3ccc(OCCn4ccnc4)cc3)c2)nc1 | 1.47% | 1.05% | 8.13% | 2.15% | 2.34% | 2.04% | 1.85% | 0.71% | 1.34% | -0.53%
11 | O=C(Nc1n[nH]c2nnc(-c3cccnc3)cc12)C1CC1 | 1.65% | 1.69% | 7.01% | -1.5% | 2.36% | 0.25% | 2.61% | 1.02% | 3.66% | -2.58%
12 | CC1=C(C(=O)Nc2ccc3[nH]ncc3c2)C(c2ccc(F)cc2)N=C(c2ccc(C(F)(F)F)nc2)N1 (stereo not given) | 3.3% | 1.26% | 4.23% | 2.61% | 1.68% | 1.92% | 5.6% | 1.17% | 6.02% | 1.11%
13 | Fc1ccc(Nc2nccc(-c3c(-c4ccc(C(F)(F)F)cc4)nn4ncccc34)n2)cc1F | 1.88% | -0.6% | 1.12% | 2.29% | 2.38% | 3.42% | 6.75% | 3.45% | 6.03% | 4.84%
14 | COc1cc(N2CCN(C(C)C)CC2)ccc1Nc1nc(Nc2cccc(F)c2C(=O)O)c2cc[nH]c2n1 | 3.99% | 1.69% | 8.64% | 2.69% | 7.8% | 6.1% | 7.89% | 6.27% | 7.5% | 1.76%
15 | CCn1c(-c2nonc2N)nc2cncc(C(=O)NCCNC)c21 | 5.41% | 2.4% | 5.52% | 0.59% | 1.01% | 7.93% | 7.26% | 4.48% | 4.42% | 2.61%
16 | COc1cc(Nc2ncc(-c3ccccc3)o2)cc(OC)c1 | 8.91% | 5.8% | 39.5% | 2.8% | 1.02% | 7.08% | 6.68% | 5.31% | 3.47% | 0.47%

Row | SMILES | inhibition [1] | inhibition [2] | inhibition [3] | inhibition [4] | inhibition [5] | inhibition [6] | inhibition [7] | inhibition [8] | inhibition [9] | inhibition [10]
17 | FC(F)(F)CNc1nccc(-c2cnn3ncccc23)n1 | 2.17% | 1.28% | 1.55% | 0.71% | 1.8% | 4.03% | 3.85% | 3.08% | 2.52% | -1.22%
18 | OCCCNc1nccc(-c2c(-c3ccc(F)cc3)nn3cc(C(F)(F)F)ccc23)n1 | 1.03% | 1.78% | 1.85% | 2.54% | -1.3% | 3.71% | 11.6% | 2.84% | 9.93% | 0.53%
19 | CCOc1ccc2c(-c3ccnc(Nc4cc(OC)cc(C(F)(F)F)c4)n3)cnn2n1 | 4.4% | 2.04% | 6.75% | 0.43% | 3.29% | 0.89% | 1.03% | 0.43% | 1.03% | -4.87%
20 | Cn1c(-c2nonc2N)nc2cnccc21 | 0.09% | 1.37% | 1.42% | 3.27% | 1.74% | 4.15% | 3.62% | 4.29% | 3.98% | 2.49%
21 | CN(C)CCNC(=O)Nc1ccc(N(C)c2ccnc(Nc3ccc(CS(C)(=O)=O)cc3)n2)cc1 | 5.87% | 0.55% | 2.71% | 1.7% | 1.48% | 4.53% | 5.12% | 5.5% | 6.71% | -0.51%
22 | CS(=O)(=O)Nc1ccc(-c2ccc3c(NC(=O)C4CC4)n[nH]c3c2)cc1 | 13.6% | -0.59% | 4.94% | 1.11% | 3.42% | 4.42% | 6.73% | 4.74% | 6.11% | 4.35%
23 | CCCNc1cccc(-n2ncc3c(N/N=C/c4ccncc4)ncnc32)c1 | 42.8% | 43.1% | 82.8% | 2.44% | 3.95% | 0% | 1.5% | 0.21% | 2.86% | -0.1%
24 | Cc1nnc(-c2cccc(-c3ccc(C(=O)NCC4CC4)cc3)c2)o1 | 4.17% | 5.35% | 7.53% | 4.93% | 7.42% | 8.68% | 6.82% | 7.4% | 5.64% | -0.41%
25 | O=C(O[C@H]1CN[C@H](C#Cc2cc3ncnc(Nc4ccc(OCc5cccc(F)c5)c(Cl)c4)c3s2)C1)N1CCOCC1 | 5.62% | 0.43% | 8.74% | 3.21% | 0.2% | 9.9% | 7.06% | 8.49% | 6.1% | 10.3%
26 | CN1CCN(Cc2ccc(-c3cc4ncnc(Nc5ccc(OCc6cccc(F)c6)c(Cl)c5)c4s3)o2)CC1 | 12.4% and 17.4% | 14% and 15.7% | 58.6% and 60.3% | 1.12% and 6.43% | 7.67% and 11.7% | 4.33% and 8.54% | 5.51% and 9.42% | 3.61% and 9.64% | 4.75% and 9.2% | -0.28% and 16.3%
27 | O=C(O[C@H]1CN[C@H](C#Cc2cc3ncnc(Nc4ccc5c(cnn5Cc5ccccc5)c4)c3s2)C1)N1CCOCC1 | 1.4% | 1.73% | 23.1% | -4.53% | 2.2% | -0.55% | -2.69% | -0.19% | -0.28% | -0.85%
28 | CS(=O)(=O)CCNCc1ccc(-c2ccc3ncnc(Nc4ccc(OCc5ccccc5)cc4)c3c2)o1 | 4.25% | 9.54% | 42.1% | 0.98% | 2.51% | 4.6% | 6.13% | 3.8% | 3.33% | -0.67%
29 | CCS(=O)(=O)c1ccc(OC)c(Nc2ncc(-c3cccc(C(C)=O)c3)o2)c1 | 24.1% | 18.6% | 65.9% | 2.04% | 1.3% | 3.62% | 6.17% | 3.41% | 5.84% | 5.57%
30 | NS(=O)(=O)c1ccc(N/N=C2\C(=O)Nc3ccc(C(=O)NCc4ccncc4)cc32)cc1 | 8.28% | 4.07% | 17.1% | 2.55% | 3.8% | 14.8% | 56.7% | 15.1% | 56.3% | 0.58%
31 | CNC(=O)c1sc(-n2cnc3cc(OC)c(OC)cc32)cc1OCc1ccccc1C(F)(F)F | 3.54% | 3.33% | 6.76% | -0.03% | -1.04% | 6.42% | 6.14% | 4.01% | 4.66% | 1.81%
